# According to PubChem BioAssay (Tox21):
# Records with an inconclusive call do not appear. Calls of active or inactive are those of the source. Calls come from the whole dose curve; as a rule, active = well fitted inhibition curve with a large enough effect in the repeat runs; inconclusive = weak or mixed curves; inactive = no such curve, though single readings can be large or run the other way.
# Molecular target: Cytochrome P450 2C19 (Homo sapiens) (UniProt P33261)
# Assay: Cytochrome P450 Family 2 Subfamily C Member 19 (CYP2C19) small molecule antagonists: luciferase reporter qHTS assay (AID 1671197); note: nearly all actives have a fitted effect of over 65% in size
# Conditions: P450-Glo CYP2C19 enzyme, luciferin luminescence, 1 h; series mostly up to 115 µM
# How it was run: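 Luminescent readout of CYP2C19 activity: luciferin product detected 20 min after adding detection reagent. Before that, compound and enzyme-substrate mix preincubated 10 min at room temperature; NADPH-regenerating system started a 1 h, 37C reaction. Ketoconazole as positive control.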
# Potency is the fitted concentration of half-maximal effect.
# Sequence of Cytochrome P450 2C19 (Homo sapiens) (P33261 whole entry, looked up): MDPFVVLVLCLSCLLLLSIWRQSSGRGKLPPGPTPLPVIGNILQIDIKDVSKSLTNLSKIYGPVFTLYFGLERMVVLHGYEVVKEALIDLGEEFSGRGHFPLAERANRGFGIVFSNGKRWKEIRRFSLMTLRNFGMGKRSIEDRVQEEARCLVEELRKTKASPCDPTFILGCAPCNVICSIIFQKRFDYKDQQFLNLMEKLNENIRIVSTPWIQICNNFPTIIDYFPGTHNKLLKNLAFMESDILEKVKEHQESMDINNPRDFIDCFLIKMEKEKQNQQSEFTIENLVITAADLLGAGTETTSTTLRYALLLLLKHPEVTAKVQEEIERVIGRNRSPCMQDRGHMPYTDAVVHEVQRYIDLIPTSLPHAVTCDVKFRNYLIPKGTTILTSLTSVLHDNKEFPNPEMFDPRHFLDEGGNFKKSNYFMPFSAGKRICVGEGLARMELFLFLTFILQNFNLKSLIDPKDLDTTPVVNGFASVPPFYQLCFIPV
row,SMILES,Potency
1,CCCCCCOC(=O)CCCCCCCC(=O)OCCCCCC,inactive
2,Brc1cc(-c2ccc(Br)c(Br)c2Br)cc(Br)c1Br,39.3 µM (active)
3,Cc1cc(OI)c(C(C)C)cc1-c1cc(C(C)C)c(OI)cc1C,8.71 µM (active)
4,O=C(N[C@@H](c1ccccc1)[C@@H]1CCCCN1)c1cccc(C(F)(F)F)c1Cl,17.8 µM (active)
5,CNC(=S)NC,inactive
6,Nc1nccs1,inactive
7,O=C(/C=C/c1ccccc1)OCCCc1ccccc1,39.9 µM (active)
8,Cc1ccnc2ccccc12,inactive
9,CC(C)C(OC(=O)c1ccccc1)C(C)(C)COC(=O)c1ccccc1 (stereo not drawn),6.33 µM (active)
10,CCOC(=O)[C@@H](C)Oc1ccc(Oc2nc3ccc(Cl)cc3o2)cc1,79.6 µM (active)
11,OC/C(Br)=C(\Br)CO,31.5 µM (active)
12,O=C(O)c1ccccc1NCCc1ccccc1,inactive
13,CC(C)=CC=O,inactive
14,Cc1ccc(S)cc1,39.9 µM (active)
15,c1cc[c]([Bi]([c]2ccccc2)[c]2ccccc2)cc1,0.283 µM (active)
16,O=C(C(=O)c1ccccc1)c1ccccc1,8.9 µM (active)
17,Cc1cc(S(=O)(=O)O)ccc1N=Nc1c(O)ccc2ccccc12,20 µM (active)
18,CCOC(=N)CC(=O)OCC,inactive
19,Cc1cc(O)c2c(O)c3c(O)cccc3cc2c1,4.36 µM (active)
20,CCCC1C(CC)=CC(CC)=CN1c1ccccc1 (stereo not drawn),2 µM (active)
21,CCCCCCCCCCCC[N+](C)(C)CCCS(=O)(=O)[O-],inactive
22,C=CC(=C)CCCC(C)(C)OC(C)=O,inactive
23,CCCCCCCCCOC(C)=O,inactive
